# Several values for one entry are separate records, joined by “and”; a condition that tells them apart may be missing. Equal entries are not always repeated. A number with no mark means an inactive call. Records with an inconclusive call do not appear. Entries that show only a call come without a potency. Activity calls are given as the source filed them. Unless noted, calls come from the whole dose curve; as a rule, active = well fitted curve in the direction sought with a large enough effect; inconclusive = small, poorly fitted or top-dose-only effect, or another doubt; inactive = no such curve, though single readings can be large; an effect the other way counts as inactive or inconclusive.
# Columns and labels:
# [1] = Cell Viability - N2a (AID 540); conditions: N2a mouse neuroblastoma cell viability; activity change, negative = cytotoxicity: at 92.2 µM (top of the series); note: nearly all actives have a fitted effect of over 45% in size
# Procedure, shortened: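 Mouse neuroblastoma N2a cells, 1500/well, exposed to compounds 40 h at 37 °C in complete medium. Viability measured as cellular ATP by CellTiter-Glo luminescence; AC50 from Hill fits of concentration-response.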
# [2] = Cellular Toxicity (caspase-3) BJ (AID 658)
# Procedure, shortened: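 Luminescent aminoluciferin-substrate cleavage reports caspase 3/7 activity in normal human BJ fibroblasts after 16 hr compound exposure at 37 °C. Normalized to DMSO (basal) and 10 uM staurosporine (100%); AC50 from Hill fit of concentration-response.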
# [3] = MultiTox-Fluor Cytotoxicity Assay - LYMP1-001 - Dead Cells (AID 946)
# Procedure, shortened: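 Cytotoxicity as increased dead-cell protease fluorescence (bis-AAF-R110, 485/520 nm), read 60 min after MultiTox-Fluor reagent. Human lymphoblastoid line exposed 16 h; Hill-fitted AC50, with DMSO as 0% and 15 uM tetraoctylammonium bromide as 100%.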
# [4] = MultiTox-Fluor Cytotoxicity Assay - LYMP1-003 - Live Cells (AID 962);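 note: cytotoxic hits lower the live-cell protease signal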
# Procedure, shortened: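 LYMP1-003 lymphoblastoid cells, 2500/well in complete medium, treated 16 h at 37 C; live-cell protease cleavage of GF-AFC read by fluorescence (Ex/Em 405/510) after 60 min reagent; AC50 from Hill fits of concentration-response.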
# [5] = Cell Viability - LYMP1-003 - Assay at 24 hr (AID 963)
# Procedure, shortened: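 Human lymphoblastoid LYMP1-003 cells, 2500/well, treated 24 h at 37 C in complete medium. Viability read as intracellular ATP by CellTiter-Glo luminescence after 30 min at room temperature; AC50 from Hill-equation fits of qHTS concentration-response.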
# [6] = Cell Viability - LYMP1-003 - Assay at 40 hr (AID 964); note: nearly all actives have a fitted effect of over 60% in size
# Procedure, shortened: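 LYMP1-003 human lymphoblastoid cells, 2500/well, preincubated 5 h at 37 C, then treated with compound for 40 h at 37 C. Intracellular ATP read by CellTiter-Glo luminescence after 30 min at room temperature; AC50 from Hill-equation fits.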
# [7] = Cell Viability - LYMP2-004 (AID 966); note: nearly all actives have a fitted effect of over 65% in size
# Procedure, shortened: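 Lymphoblastoid LYMP2-004 cells, 2500 per well, were preincubated for 5 hr and then treated with compound for 24 h at 37 C in complete medium. Viability was read as cellular ATP by CellTiter-Glo luminescence, and AC50 values were taken from Hill fits to concentration-response data.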
# [8] = Cell Viability - LYMP2-011 (AID 969); note: nearly all actives have a fitted effect of over 60% in size
# Procedure, shortened: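 2500 cells/well in complete medium, compound-treated 24 h at 37 C. Viability read as intracellular ATP by CellTiter-Glo luminescence after 30 min at room temperature. AC50 from Hill fits of qHTS concentration-response data.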
# [9] = Cell Viability - LYMP2-021 (AID 974);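 note: compound exposure lasts 24 hours at 37 °C; nearly all actives have a fitted effect of over 55% in size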
# Procedure, shortened: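 Human lymphoblastoid LYMP2-021 cells, 2500/well in complete medium, treated 24 hours at 37 C. Intracellular ATP by CellTiter-Glo luminescence (30 min, RT); AC50 from Hill fits of concentration-response.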
# [10] = Cell Viability - LYMP2-010 (AID 981); note: nearly all actives have a fitted effect of over 55% in size
# Procedure, shortened: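 Human lymphoblastoid LYMP2-010 cells (2500/well) treated 24 h at 37 C in complete medium; viability read as intracellular ATP by CellTiter-Glo luminescence. AC50 from Hill fits of concentration-response data; tetraoctylammonium bromide positive control.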
# [11] = Cell Viability - LYMP2-014 (AID 983); note: nearly all actives have a fitted effect of over 50% in size
# Procedure, shortened: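 LYMP2-014 human lymphoblastoid cells, 2500/well, treated 24 h at 37 C in complete medium; viability by CellTiter-Glo ATP luminescence after 30 min at room temperature. AC50 from Hill fits of qHTS concentration-response; tetraoctylammonium bromide positive control.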
# [12] = Cell Viability - LYMP2-016 (AID 984); note: nearly all actives have a fitted effect of over 55% in size
# Procedure, shortened: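 Cells were seeded at 2500 per well and rested 5 hr before a 24 hr compound exposure at 37 C. Viability was then gauged as cellular ATP by luciferase luminescence, with AC50 values fitted to the Hill equation.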
# [13] = Cell Viability - LYMP2-018 (AID 985); note: nearly all actives have a fitted effect of over 50% in size
# Procedure, shortened: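 Human lymphoblastoid LYMP2-018 cells, 2500/well, settled 5 hr at 37 C then exposed to compound 24 hr at 37 C; intracellular ATP measured by CellTiter-Glo luminescence. AC50 from Hill-equation concentration-response fits.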
# [14] = Cell Viability - LYMP2-024 (AID 988); note: nearly all actives have a fitted effect of over 60% in size
# Procedure, shortened: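 Human lymphoblastoid LYMP2-024 cells (2500/well) rested 5 hr, then treated with compound for 24 hr at 37 C in complete medium. Viability was measured as intracellular ATP by CellTiter-Glo luminescence. AC50 values came from Hill-equation fits.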
# [15] = molecular target: Peroxisome proliferator-activated receptor delta (Homo sapiens) (UniProt Q03181); assay: qHTS assay for small molecule agonists of peroxisome proliferator-activated receptor delta signaling (AID 588534; calls by dose curve)
# Procedure, shortened: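 Cells carrying a PPAR-delta beta-lactamase reporter were treated with compounds for 18 h at 37 °C in agonist mode. CCF4 fluorescence was read after 2 h; EC50 and efficacy from Hill fits.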
# [16] = qHTS assay for small molecule activators of the p53 signaling pathway (AID 651743; active = well fitted activation curve with a large enough effect in the signal ratio, not every such curve was filed as active; the % refers to the signal ratio; note: potency is the fitted concentration of half-maximal effect); conditions: HCT-116 p53RE-bla, beta-lactamase FRET ratio, 16 h; activation: stronger effect = higher value
# Procedure, shortened: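 Cell-based beta-lactamase reporter (p53 response elements, HCT-116 background). After a 5-hour preincubation, cells received compound for 16 hours at 37 C; substrate development ran 2 hours at room temperature.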
# [17] = qHTS assay for small molecule agonists of the antioxidant response element (ARE) signaling pathway measured by Nrf2-dependant transcriptional activity (AID 720636; active = well fitted curve in the direction sought with a large enough effect in the repeat runs; an effect the other way counts as inactive or inconclusive)
# Procedure, shortened: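 Quantitative HTS format in HepG2 cells stably expressing an ARE-luciferase reporter; 16 hr compound treatment at 37 C, luciferase signal detected with ONE-Glo.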
# [18] = qHTS assay for small molecule activators of the human pregnane X receptor (PXR) signaling pathway (AID 720659; call rule not given here)
# [19] = Cellular Toxicity (caspase-3) Jurkat (AID 655); conditions: Jurkat caspase-3 activation, luminescence; caspase-3 activation: at 92.2 µM (top of the series), DMSO = 0%, tamoxifen = 100%;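 note: cells exposed to compound for 16 h at 37 °C before reading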
# Procedure, shortened: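 5000 Jurkat cells/well; compound 16 hr, 37 °C; Caspase-Glo 3/7 added, 20 min RT; luminescence read. Norm: DMSO = 0%, tamoxifen 100 uM = 100%. AC50, Hill model.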
# [20] = Cellular Toxicity (caspase-3) MRC-5 (AID 659);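 note: cells exposed to compound for 16 h at 37 °C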
# Procedure, shortened: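 Luminescence from caspase-cleaved aminoluciferin substrate (Caspase-Glo 3/7, 1 hr RT) reports caspase 3/7 activity in MRC-5 lung fibroblasts after 16 hr compound exposure. Normalized to DMSO basal and 10 uM staurosporine as 100%; AC50 from Hill fits.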
# Chain of Peroxisome proliferator-activated receptor delta (Homo sapiens) (Q03181 whole entry, looked up): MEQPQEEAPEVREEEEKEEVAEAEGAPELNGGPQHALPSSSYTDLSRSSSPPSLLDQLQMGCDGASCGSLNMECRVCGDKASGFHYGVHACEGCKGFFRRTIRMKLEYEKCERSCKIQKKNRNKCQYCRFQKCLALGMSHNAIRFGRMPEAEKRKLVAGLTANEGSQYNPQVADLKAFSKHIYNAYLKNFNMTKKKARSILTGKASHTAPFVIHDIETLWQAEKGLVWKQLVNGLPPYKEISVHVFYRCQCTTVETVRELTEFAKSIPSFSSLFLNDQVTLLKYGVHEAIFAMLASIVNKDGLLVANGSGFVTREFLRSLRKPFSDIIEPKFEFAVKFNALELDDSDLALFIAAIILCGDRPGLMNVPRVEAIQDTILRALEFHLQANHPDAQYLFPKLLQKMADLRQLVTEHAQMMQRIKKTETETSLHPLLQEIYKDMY
compound,measurement,setting,value
ClCc1ccccn1,Potency,[1],inactive
same,outcome,[2],inactive
same,outcome,[3],inactive
same,outcome,[4],inactive
same,outcome,[5],inactive
same,Potency,[6],inactive
same,Potency,[7],inactive
same,Potency,[8],inactive
same,Potency,[9],inactive
same,Potency,[10],inactive
same,Potency,[11],inactive
same,Potency,[12],inactive
same,Potency,[13],inactive
same,Potency,[14],inactive
same,outcome,[15],inactive
same,activation,[16],-0.689% and -0.994%
same,Potency,[17],inactive
same,outcome,[18],inactive
Cc1cc(-c2ccc(N)c(C)c2)ccc1N,Potency,[1],inactive
same,caspase-3 activation,[19],1%
same,outcome,[2],inactive
same,outcome,[20],inactive
same,outcome,[3],inactive
same,outcome,[4],inactive
same,outcome,[5],inactive
same,Potency,[6],inactive
same,Potency,[7],inactive
same,Potency,[8],inactive
same,Potency,[10],inactive
same,Potency,[11],inactive
same,Potency,[12],inactive
same,Potency,[13],inactive
same,Potency,[14],inactive
same,activation,[16],-1.87% and -0.84% and 2.36%
same,Potency,[17],inactive
COC(=O)Nc1nc2ccccc2[nH]1,Potency,[1],inactive
same,caspase-3 activation,[19],10.9%
same,outcome,[2],inactive
same,outcome,[4],inactive
same,Potency,[9],inactive
same,Potency,[10],inactive
same,Potency,[11],inactive
same,Potency,[12],inactive
same,Potency,[13],inactive
same,Potency,[14],inactive
same,outcome,[15],inactive
same,Potency,[16],10 µM (active) and 12.6 µM (active)
Clc1cccc2ccccc12,Potency,[1],inactive
same,caspase-3 activation,[19],0.494%
same,outcome,[2],inactive
same,outcome,[3],inactive
same,outcome,[4],inactive
same,outcome,[5],inactive
same,Potency,[6],inactive
same,Potency,[7],inactive
same,Potency,[8],inactive
same,Potency,[9],inactive
same,Potency,[10],inactive
same,Potency,[11],inactive
same,Potency,[12],inactive
same,Potency,[13],inactive
same,Potency,[14],inactive
same,outcome,[15],inactive
same,Potency,[17],inactive
same,outcome,[18],inactive
Clc1ccc(Cl)c(Cl)c1,Potency,[1],inactive
same,caspase-3 activation,[19],-0.724%
same,outcome,[2],inactive
same,outcome,[20],inactive
same,outcome,[3],inactive
same,outcome,[4],inactive
same,outcome,[5],inactive
same,Potency,[6],inactive
same,Potency,[7],inactive
same,Potency,[8],inactive
same,Potency,[9],inactive
same,Potency,[10],inactive
same,Potency,[11],inactive
same,Potency,[12],inactive
same,Potency,[13],inactive
same,outcome,[15],inactive
same,activation,[16],-3.13% and -3.99%
same,Potency,[17],inactive
CC(C)[C@]12CC(=O)[C@H](C)[C@H]1C2,Potency,[1],inactive
same,caspase-3 activation,[19],0.322%
same,outcome,[2],inactive
same,outcome,[20],inactive
same,outcome,[3],inactive
same,outcome,[4],inactive
same,outcome,[5],inactive
same,Potency,[6],inactive
same,Potency,[8],inactive
same,Potency,[12],inactive
same,Potency,[13],inactive
same,Potency,[14],inactive
same,outcome,[15],inactive
same,Potency,[17],inactive
same,outcome,[18],inactive
Nc1ccccc1-c1ccccc1,Potency,[1],inactive
same,caspase-3 activation,[19],2.93%
same,outcome,[2],inactive
same,outcome,[20],inactive
same,outcome,[3],inactive
same,outcome,[4],inactive
same,outcome,[5],inactive
same,Potency,[6],inactive
same,Potency,[7],inactive
same,Potency,[8],inactive
same,Potency,[10],inactive
same,Potency,[12],inactive
same,Potency,[13],inactive
same,Potency,[14],inactive
same,outcome,[15],inactive
same,activation,[16],-6.93%
same,Potency,[17],inactive
same,outcome,[18],inactive
Oc1cccc(Cl)c1Cl,Potency,[1],inactive
same,caspase-3 activation,[19],0.319%
same,outcome,[2],inactive
same,outcome,[20],inactive
same,outcome,[3],inactive
same,Potency,[6],inactive
same,Potency,[7],inactive
same,Potency,[8],inactive
same,Potency,[9],inactive
same,Potency,[10],inactive
same,Potency,[11],inactive
same,Potency,[12],inactive
same,outcome,[15],inactive
same,activation,[16],0.548%
same,Potency,[17],inactive
same,outcome,[18],inactive
